Results published in PubChem BioAssay AID1740 (National Center for Advancing Translational Sciences (NCATS), 2009).
Results filed as inconclusive are left out. Entries that show only a call come without a potency. Calls of active or inactive are those of the source. The call rests on the fitted dose curve; in most records, active means well fitted activation curve with a large enough effect; inconclusive means small, poorly fitted or top-dose-only effect; inactive means no such curve, though single readings can be large or run the other way.

Experiment: Confirmation Concentration-Response Assay for Enhancers of SMN2 Splice Variant Expression
Details: HEK293 SMN2-exon7-luciferase splicing reporter, luminescence, 30-36 h; series mostly up to 22.7 µM
Text: NIH Chemical Genomics Center [NCGC] NIH Molecular Libraries Probe Production centers Network [MLPCN] MLPCN Grant: R03 MH084179-01 Assay Submitter (PI): Elliot Androphy NCGC Assay Overview: Spinal muscular atrophy (SMA) is caused by insufficient levels of the survival motor neuron protein SMN. The SMN locus on chromosome 5q13 contains two inverted copies of SMN called SMN1 and SMN2 which are 99% identical at the amino acid level. SMN1 is a fully functional protein and SMN2 skips exon 7 90% of the time. Skipping of exon 7 produces non-functional protein product. 10% of the SMN2 protein includes exon 7 and is fully functional. In the SMA disease state, mutations in the SMN1 locus are the cause of the disease state. Because only 10% of SMN2 is of the fully functional form, it is not sufficient to overcome the deficiency produced by the loss of the SMN1 product. A therapy that either increase the amount of SMN2 product made or to increase the inclusion of exon 7 has been proposed for the treatment of SMA. We have designed an assay to identify small molecules that can increase the amount of functional SMN2 product by appending a luciferase reporter gene after the native SMN2 gene, such that inclusion of exon 7 in the expressed product places the luciferase sequence in frame, thus generating functional luciferase enzyme.
NCGC Assay Protocol Summary: This screen utilizes a luciferase reporter gene assay, combining the promoter with the major portion of the native SMN2 cDNA (exons 1 -7, intron 8 , exon 8 fused to luciferase) stably expressed in HEK293 cells. Compounds that increase luciferase signal presumably enhance expression of the functional SMN2 splice variant. Passaging media contained DMEM w/ glutamax (+phenol red) 10% FCS, 1x pen/strep, 200 ug/ml hygro, 1x sodium pyruvate. Assay media contained DMEM w/ glutamax (-phenol red) 10% FCS, 1x pen strep, 1x pyruvate Sequence, Parameter, Value, Description (1) Cells, 5 uL, 2000 cells/well, 1536 TC treated White solid bottom plate (2) Time, 10-12 hours, 37C 5% CO2 (3) Compound, 23 nl, MLSMR Library (4) Control Compound, 23 nL, Sodium butyrate st 4.5mM (final) conc (5) Time, 30-36 hours, 37C 5% CO2 (6) Reagent, 3 ul, One Glo (TM) from Promega (7) Time, 5-15 minutes, Room temp (8) Detector, Viewlux: luminescent read, 60 second integration, high speed 2x binning Keywords: Spinal muscular atrophy, SMA, SMN2, high throughput screening, MLSMR, MLPCN, NIH Roadmap, qHTS and NCGC

Row | Compound | Potency
1 | COc1ccc(CNC(=O)c2ccc(C(C)C)cc2)cc1 | 5.01 µM (active)
2 | CCc1ccc2nc(N3CCC(C(=O)N4CCC5(CC4)OCCO5)CC3)sc2c1 | inactive
3 | C[C@@H]1O[C@@H](O[C@H]2C[C@@H](O)[C@]3(CO)[C@H]4[C@H](O)C[C@]5(C)[C@@H](C6COC(=O)C6)CC[C@]5(O)[C@@H]4CC[C@]3(O)C2)[C@H](O)[C@H](O)[C@H]1O (some centres undefined) | inactive
4 | O=C(C1CCN(c2nc3ccc(Br)cc3s2)CC1)N1CCC2(CC1)OCCO2 | inactive
